Many of the other results were omitted from the sample, so hits are more common in it than they were.
DUSP3 inh: VHR1 (DUSP3) phosphatase inhibition | P51452 | recombinant VHR phosphatase, colorimetric substrate read-out | inhibition, % at 20 µM | 50,000 tested, 0.7% active; in the data active means inhibition above about 60%
Target sequence (P51452 whole entry, looked up): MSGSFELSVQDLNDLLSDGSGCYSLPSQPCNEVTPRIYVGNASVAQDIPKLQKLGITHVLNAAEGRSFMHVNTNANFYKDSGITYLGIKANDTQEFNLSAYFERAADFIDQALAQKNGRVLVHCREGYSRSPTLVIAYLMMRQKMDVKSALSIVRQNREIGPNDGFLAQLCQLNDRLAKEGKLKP
Numbers without * were called inactive.

SMILES	DUSP3 inh
Cc1ccc(-c2csc(NC(=O)c3ccc(S(=O)(=O)N4CCCCCC4)cc3)n2)cc1	7
CCOc1cc(/C=N/n2cnnc2)cc(Cl)c1OCCOc1cc(C)ccc1C(C)C	110*
CCCN1CCC(=NNC(=O)c2ccccc2O)CC1	-14
CCOC(=O)C1=NNC2C(=O)N(c3cccc(Br)c3)C(=O)C12 (stereo not given)	-20
CC(Oc1ccc(/C=C2/SC(=S)N(Cc3ccccc3)C2=O)cc1)c1ccccc1 (stereo not given)	4
CCOc1ccc(N2C(=O)CC(N(Cc3ccco3)C(=O)c3ccc(Cl)cc3)C2=O)cc1 (stereo not given)	30
O=[N+]([O-])c1ccc(C2Nc3ccc([N+](=O)[O-])cc3C3C=CCC32)cc1 (stereo not given)	-18
CCSc1nnc(NC(=O)c2cccc(Br)c2)s1	7
O=C(O)c1cccc2c1NC(c1cccc3ccccc13)C1CC=CC21 (stereo not given)	23
O=C(c1ccc([N+](=O)[O-])cc1)n1c2c(c3ccccc31)CCCC2	-24
O=c1[nH]c(=S)n(-c2ccc(Cl)c(Cl)c2)c(O)c1/C=C1/C=Nc2ccccc21	-3
Cc1cc(NC(=O)c2ccc(Cl)cc2)ccc1-c1cc2ccccc2oc1=O	-24
CCOc1cccc(C(=O)Nc2cc(C(F)(F)F)cc(C(F)(F)F)c2)c1	-19
Cc1ccc(OCC(=O)Nc2nc(-c3ccccc3)cs2)cc1C	93*
CCc1ccc(NC(=S)NC(=O)c2ccco2)cc1	4
CSc1ccc(CN2CCN(C(=O)c3cccs3)CC2)cc1	9
O=C(Nc1ccccc1)Nc1nccs1	5
O=[N+]([O-])c1ccccc1OCCOc1ncnc2ccccc12	-16
Cc1c(Cl)cccc1N=C1NC(=O)/C(=C/c2cccc(O)c2)S1	2
COc1ccc(C2CC(=O)C3=C(C2)Nc2ccccc2NC3c2ccccc2Cl)cc1 (stereo not given)	2
NC(=O)c1c(NC(=O)CCC(=O)O)sc2c1CCCC2	0
CC1=C(C(=O)OC(C)C)C(c2ccccc2Br)CC(=O)N1 (stereo not given)	102*
CCOc1ccc(S(=O)(=O)N(CC(=O)NC2CCCCC2)c2ccc(C)cc2)cc1	90*
Cc1ccc(C)n1-c1ccc(C(=O)O)c(O)c1	97*
COc1ccc(C2CC(=O)C3=C(C2)Nc2ccccc2NC3c2c(F)cccc2Cl)cc1 (stereo not given)	8
SMILES	DUSP3 inh
COc1ccc(-n2nc3cc(C)c(NC(=O)c4cc(Cl)ccc4OC)cc3n2)cc1	110*
O=C1C2C(c3ccccc3)OC3(C(=O)c4ccccc4C3=O)C2C(=O)N1c1ccc([N+](=O)[O-])cc1 (stereo not given)	12
COC(=O)C1=C(C)NC(=O)CC1c1ccccc1C(F)(F)F (stereo not given)	-33
Cc1ccc(-n2c(O)c(/C=C3\C=Nc4ccccc43)c(=O)[nH]c2=S)cc1	64*
COc1ccc(C2CC(=O)C3=C(C2)Nc2ccccc2NC3c2ccncc2)cc1OC (stereo not given)	7
CC(=O)c1ccc(N2C(=O)C=CC2=O)cc1	84*
CCCn1c(/C=C(/OC(=O)c2ccccc2)c2ccccc2)nc2ccccc21	-14
COc1cccc(OCCOc2ccc(/C=N/n3cnnc3)cc2OC)c1	116*
COC(=O)c1ccccc1NC(=O)COc1ccc2ccccc2c1	-8
CCOc1ccccc1NC(=O)c1ccccc1	-15
N#C/C(=C\c1ccc(-c2ccc3c(c2)COC3=O)o1)c1nc2ccccc2[nH]1	64*
CCC1=NN2C(=N)/C(=C/c3ccc(-c4cc(Cl)ccc4Cl)o3)C(=O)N=C2S1	0
O=C(COc1ccc(Cl)cc1Cl)Oc1ccccc1	84*
COc1cc(/C=N/N=c2\sc3ccccc3n2C)ccc1O	2
Cc1ccc(NCC(=O)N/N=C\C=C\c2ccco2)cc1	4
C=CCn1c(SCC(=O)NCCCN2CCOCC2)nc2sc(C)c(C)c2c1=O	-6
CCc1ccc(/C=C2\C(=O)NN(c3ccccc3)C2=O)cc1	-16
C=CCN1C(=O)/C(=C\C=C\c2ccccc2)SC1=S	-26
O=C(Nc1ccc(-c2nc3ncccc3o2)cc1)c1ccc(-c2cccc(Cl)c2)o1	4
Oc1ccccc1/C=N/Nc1cc(N2CCOCC2)nc(N2CCOCC2)n1	10
CC(C)=C1C(=O)NN(c2ccccc2)C1=O	83*
O=C(COc1ccc(Cl)cc1)Nc1nc(-c2ccc(Cl)cc2)cs1	2
COc1ccc(/C=N/NC(=O)Cc2nnc(N)s2)cc1OC	-83
CCC(C)c1ccccc1OCC(=O)Nc1nccs1 (stereo not given)	-8
COc1cccc(N2C(=O)C(=O)/C(=C(\O)c3ccccc3)C2c2ccc([N+](=O)[O-])cc2)c1 (stereo not given)	-8
SMILES	DUSP3 inh
CCCC1=NN2C(=N)/C(=C/c3ccc(-c4ccc(Cl)cc4Cl)o3)C(=O)N=C2S1	10
COc1cc(C2C(C(=O)OCc3ccccc3)=C(C)NC3=C2C(=O)CCC3)cc(Cl)c1O (stereo not given)	-11
Cc1ccc(-c2csc(/C(C#N)=C/c3sccc3C)n2)c(C)c1	14
COc1ccc(OC)c(N(CC(=O)Nc2ccc3ccccc3c2)S(C)(=O)=O)c1	-29
O=C1CC(=O)N(c2ccccc2)C(=S)N1	4
O=C(/C=C/c1ccco1)NC(=S)NCc1ccccc1	75*
C(=N\n1cnnc1)/c1ccc(OCCOc2ccc(C3CCCCC3)cc2)cc1	106*
Cn1/c(=N/N=C/c2ccncc2)sc2ccccc21	0
Cc1cccc(C(=O)N2N=C3CCCCCC3C2(O)C(F)(F)F)c1O (stereo not given)	15
Cc1ccc(N2C(=O)CC(Sc3nc4ccccc4s3)C2=O)cc1C (stereo not given)	-24
COC(=O)CN1C(=O)/C(=C\c2ccc(C)cc2)SC1=S	13
O=C(NCC(O)CNC(=O)C(F)(F)C(F)(F)F)C(F)(F)C(F)(F)F	-29
O=C(O)C1C2CCC(O2)C1C(=O)N1CCN(c2ccccc2F)CC1 (stereo not given)	-11
Cn1c(=O)cc(NC2CCCCC2)[nH]c1=O	36
O=C1CC(c2ccc(F)c(Br)c2)c2ccc3ccccc3c2N1 (stereo not given)	-8
CC1(C)CC(=O)C2=C(C1)Nc1ccccc1NC2c1coc2ccccc2c1=O (stereo not given)	3
CC(c1ccccc1)N1C(=O)/C(=C\c2ccc(Cl)cc2Cl)SC1=S (stereo not given)	4
COC(=O)c1ccc(N2C(=O)C3C(C2=O)C2C=CC3C23CC3)cc1 (stereo not given)	-8
COc1cc(NC(=O)CCCOc2ccc(Cl)cc2Cl)c(OC)cc1Cl	-8
O=S(=O)(c1ccc(Oc2ccccc2)cc1)N1CCCCC1	-28
O=[N+]([O-])c1cccc(NS(=O)(=O)/C=C/c2ccccc2)c1	-22
O=C(Nc1ccc([N+](=O)[O-])cc1)C1C(c2ccccc2)=C1c1ccccc1	-1
CCOc1cccc(/C=C2/SC(=S)NC2=O)c1O	-1
CC(C)NNC(=O)c1nc(-c2ccccc2)cc(-c2ccccc2)n1	-7
CCOc1ccccc1NC(=O)CN(c1cc(C)cc(C)c1)S(=O)(=O)c1ccccc1	-23
SMILES	DUSP3 inh
COc1cc(/C=N/n2cnnc2)ccc1OCCOc1ccc(C(C)(C)C)cc1	-1
Cc1cc(/C=N/Nc2ccc([N+](=O)[O-])cn2)c(C)n1-c1ccc(F)cc1	87*
COc1ccc(C2CC(=O)C3=C(C2)Nc2ccccc2NC3c2ccc3ccccc3c2)cc1 (stereo not given)	11
CCOC(=O)c1c(N)sc2c1CCN(Cc1ccccc1)C2	96*
O=C(CSc1ccc(Cl)cc1)NCCc1ccc(F)cc1	7
O=C1c2ccccc2/C(=N/N=C/C=C/c2ccco2)C1C(=O)C(c1ccccc1)c1ccccc1 (stereo not given)	88*
Cc1ccc(S(=O)(=O)Nc2nc(O)c(C3=c4cc(Cl)ccc4=NC3=O)s2)cc1	10
C=CCN1C(=O)/C(=C\c2ccc(OCC(=O)O)c(OC)c2)C(=O)NC1=S	7
Cc1ccc(OCC(=O)Nc2sc3c(c2C(N)=O)CCC3)c(C)c1	16

Screening results deposited in PubChem BioAssay by Sanford-Burnham Center for Chemical Genomics.
